Source: PubChem BioAssay (Tox21)
Results filed as inconclusive are left out. Activity calls are given as the source filed them. Unless noted, the call rests on the fitted dose curve.

Key:
[1] = Nuclear factor erythroid 2-related factor 2/antioxidant responsive element (Nrf2/ARE) small molecule agonists: qHTS cell viability counter screen in human keratinocytes (AID 1919968; active means well fitted curve in the direction sought with a large enough effect in the repeat runs; an effect the other way counts as inactive or inconclusive; further: nearly all actives have a fitted effect of over 55% in size; further: potency means the concentration at half of the fitted maximal effect)
In short: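 HaCaT ARE reporter line, 1,500 cells/well; 5 h settle, 37 C/5% CO2; cpd in DMSO pinned; 23 h exposure; CellTiter-Fluor, 1 h; fluorescence.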

[2] = target: Gonadotropin-releasing hormone receptor (Homo sapiens) (UniProt P30968); assay: Human gonadotropin-releasing hormone receptor (GnRHR) small molecule agonists, calcium flux assay in GnRHR-HEK293 cells (AID 1920063); further: nearly all actives have a fitted effect of over 35% in size
Sequence of Gonadotropin-releasing hormone receptor (Homo sapiens) (P30968 whole entry, looked up): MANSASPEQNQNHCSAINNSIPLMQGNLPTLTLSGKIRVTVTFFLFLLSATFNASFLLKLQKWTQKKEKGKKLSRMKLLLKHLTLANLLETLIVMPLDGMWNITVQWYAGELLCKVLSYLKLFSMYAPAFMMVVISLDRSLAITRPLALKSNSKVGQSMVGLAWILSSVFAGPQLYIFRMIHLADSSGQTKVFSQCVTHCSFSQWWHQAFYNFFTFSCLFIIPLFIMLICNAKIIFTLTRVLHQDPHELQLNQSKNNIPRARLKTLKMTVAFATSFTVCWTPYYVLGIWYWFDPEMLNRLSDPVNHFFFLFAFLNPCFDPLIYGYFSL
In short: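 GnRHR-HEK293, 1500 cells/well, 18 h 37 C/5% CO2; Ca dye 1 h 37 C; cpd pinned (DMSO), agonist mode; kinetic FL 480/540, 3 min, 1 s reads; 15 conc, n=3.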

[3] = target: KiSS-1 receptor (Homo sapiens) (UniProt Q969F8); assay: Human kisspeptin (KISS1R) small molecule agonists, calcium flux assay in KISS1R-HEK293 cells (AID 1920064; active means well fitted curve in the direction sought with a large enough effect in the repeat runs; an effect the other way counts as inactive or inconclusive)
Sequence of KiSS-1 receptor (Homo sapiens) (Q969F8 whole entry, looked up): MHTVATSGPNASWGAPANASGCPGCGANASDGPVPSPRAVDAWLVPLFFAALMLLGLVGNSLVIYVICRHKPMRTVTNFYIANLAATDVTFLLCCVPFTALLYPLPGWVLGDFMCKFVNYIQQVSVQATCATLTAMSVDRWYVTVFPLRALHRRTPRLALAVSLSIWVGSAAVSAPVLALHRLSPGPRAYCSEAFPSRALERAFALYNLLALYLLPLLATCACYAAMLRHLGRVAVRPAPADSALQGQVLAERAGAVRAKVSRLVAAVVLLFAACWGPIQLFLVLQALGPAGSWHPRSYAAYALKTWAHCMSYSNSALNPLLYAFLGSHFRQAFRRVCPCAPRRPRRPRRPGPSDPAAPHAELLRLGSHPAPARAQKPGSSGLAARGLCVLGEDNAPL
In short: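 Stable human KISS1R HEK293 line; 18 h plating, 37 C/5% CO2; calcium dye 1 h 37 C; compound pin transfer; kinetic fluorescence Ex/Em 480/540, 3 min.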

[4] = G protein-coupled receptor (GPCR) small molecule agonists, calcium flux assay: HEK293 wild type cell line counter screen (AID 1920065)
In short: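 Kinetic fluorescence at Ex/Em 480/540, recorded every second over 3 min, served as the read-out after compound addition. Each compound was tested at 15 concentrations in triplicate on cells pre-loaded with calcium dye for 1 h.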

[5] = p53 small molecule agonists, cell-based qHTS assay with rat liver microsomes (AID 1963578)
In short: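 Fluorescence from a beta-lactamase reporter under a p53 response element was measured after cells had been incubated 16 h at 37 C with test compound and rat liver microsomes plus NADPH (0.5 mg/mL final each).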

[6] = p53 small molecule agonists, cell-based qHTS assay with human liver microsomes: qHTS cell viability counter screen (AID 1963579); further: nearly all actives have a fitted effect of over 45% in size
In short: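 Seed p53RE-bla cells at 4,000 per well; incubate 5 h at 37 C; add compound, human liver microsomes and NADPH; incubate 16 h at 37 C; add CellTiter-Glo; after 30 min at room temperature, read luminescence.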

[7] = p53 small molecule agonists, cell-based qHTS assay with rat liver microsomes: qHTS cell viability counter screen (AID 1963580); further: nearly all actives have a fitted effect of over 45% in size
In short: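 In HCT-116 cells carrying a p53 response element-bla reporter, compounds were metabolically activated in situ by rat liver microsomes with NADPH over 16 h. Cell ATP content then served as the cytotoxicity measure.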

[8] = p53 small molecule agonists, cell-based qHTS assay: qHTS cell viability counter screen (AID 1963581); further: nearly all actives have a fitted effect of over 45% in size
In short: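 HCT-116 p53RE-bla cells, 4,000/well, plated 5 h before compound pin transfer; 16 h at 37 C; bla substrate 2 h RT; then CellTiter-Glo, 30 min RT, luminescence.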

[9] = p53 small molecule agonists, cell-based qHTS assay (AID 1963582; active means well fitted activation curve with a large enough effect in the signal ratio in the repeat runs, not every such curve was filed as active; the % refers to the signal ratio)
In short: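 Reporter line: p53RE-bla. Pre-incubation 5 h, 37 C, 5% CO2; compound (DMSO, pin tool) 16 h, 37 C; B/G FRET substrate 2 h RT; fluorescence intensity read.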

[10] = target: 5-hydroxytryptamine receptor 2A (Homo sapiens) (UniProt P28223); assay: 5-hydroxytryptamine receptor 2A (HTR2A) small molecule antagonists, cell-based qHTS assay (AID 1963586); further: nearly all actives have a fitted effect of over 45% in size; further: potency means the concentration at half of the fitted maximal effect
Sequence of 5-hydroxytryptamine receptor 2A (Homo sapiens) (P28223 whole entry, looked up): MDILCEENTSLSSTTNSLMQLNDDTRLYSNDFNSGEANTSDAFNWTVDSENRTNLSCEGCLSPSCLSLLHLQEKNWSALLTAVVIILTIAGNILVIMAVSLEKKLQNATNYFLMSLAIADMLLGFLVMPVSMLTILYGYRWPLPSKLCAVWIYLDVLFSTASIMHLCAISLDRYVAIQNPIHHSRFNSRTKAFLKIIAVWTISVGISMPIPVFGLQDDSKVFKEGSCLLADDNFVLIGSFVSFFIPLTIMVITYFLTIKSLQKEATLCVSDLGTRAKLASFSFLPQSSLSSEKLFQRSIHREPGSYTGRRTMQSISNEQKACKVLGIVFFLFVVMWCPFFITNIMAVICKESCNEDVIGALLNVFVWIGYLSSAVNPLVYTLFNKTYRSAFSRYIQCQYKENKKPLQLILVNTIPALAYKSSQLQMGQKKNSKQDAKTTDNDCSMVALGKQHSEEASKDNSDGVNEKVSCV
In short: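 Antagonist-mode intracellular calcium assay: DOI (4 nM) added after 5 min compound pre-incubation at room temperature to dye-loaded HTR2A-CHO cells. Fluorescence followed for 3 min, sampled every second.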

[11] = target: 5-hydroxytryptamine receptor 2A (Homo sapiens) (UniProt P28223); assay: 5-hydroxytryptamine receptor 2A (HTR2A) small molecule agonists, cell-based qHTS assay (AID 1963587); further: nearly all actives have a fitted effect of over 30% in size; further: potency means the concentration at half of the fitted maximal effect
In short: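 HTR2A-CHO cells, plated 18 h at 37 C/5% CO2, dye-loaded 1 h at 37 C; compounds in DMSO added by pin tool (agonist mode). Intracellular calcium flux read as kinetic fluorescence on FDSS over 2 min at 1 s intervals.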

[12] = target: Muscarinic acetylcholine receptor M1 (Homo sapiens) (UniProt P11229); assay: Cholinergic receptor muscarinic 1 (CHRM1) small molecule antagonists, cell-based qHTS assay (AID 1963588); further: nearly all actives have a fitted effect of over 40% in size; further: potency means the concentration at half of the fitted maximal effect
Sequence of Muscarinic acetylcholine receptor M1 (Homo sapiens) (P11229 whole entry, looked up): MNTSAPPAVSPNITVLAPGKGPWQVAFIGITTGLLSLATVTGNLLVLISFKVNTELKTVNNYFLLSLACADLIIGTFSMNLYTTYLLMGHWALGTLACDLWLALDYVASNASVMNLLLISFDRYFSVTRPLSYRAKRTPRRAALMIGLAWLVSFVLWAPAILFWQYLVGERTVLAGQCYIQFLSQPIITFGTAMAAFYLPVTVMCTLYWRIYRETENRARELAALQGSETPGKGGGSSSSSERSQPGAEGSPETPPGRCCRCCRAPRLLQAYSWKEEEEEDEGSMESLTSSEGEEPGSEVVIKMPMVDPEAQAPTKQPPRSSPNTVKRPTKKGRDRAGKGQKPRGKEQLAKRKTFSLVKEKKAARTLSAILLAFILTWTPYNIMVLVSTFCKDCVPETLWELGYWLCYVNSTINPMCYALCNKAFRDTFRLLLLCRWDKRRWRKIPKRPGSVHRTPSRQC
In short: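 CHRM1-CHO calcium-flux assay, antagonist mode. Cells were seeded 18 h, dye-loaded 1 h at 37 C and given compound for 5 min at RT, then acetylcholine was added at 50nM. FDSS fluorescence was read 3 min; 15 concentrations, three runs.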

[13] = target: Muscarinic acetylcholine receptor M1 (Homo sapiens) (UniProt P11229); assay: Cholinergic receptor muscarinic 1 (CHRM1) small molecule agonists, cell-based qHTS assay (AID 1963589); further: nearly all actives have a fitted effect of over 35% in size
In short: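 Human M1 in stable CHO line; 18 h plating, 1 h dye load 37 C; cpd added (agonist mode); Ca2+ fluorescence kinetic read, 1 s intervals; 15 conc, 3 runs.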

[14] = cAMP Responsive Elements (CRE) small molecule agonists, cell-based qHTS assay (AID 1963590)
In short: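 HEK 293T CRE-bla, 2,000 cells/well, 18 h preincubation 37 C/5% CO2; cpds (DMSO) pinned, 3 h; LiveBLAzer B/G FRET substrate, 2 h RT.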

[15] = cAMP Responsive Elements (CRE) small molecule antagonists, cell-based qHTS assay (AID 1963591; active means well fitted inhibition curve with a large enough effect in the signal ratio in the repeat runs, not every such curve was filed as active; the % refers to the signal ratio; further: potency means the concentration at half of the fitted maximal effect)
In short: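 Beta-lactamase reporter read by FRET substrate (LiveBLAzer B/G) after 2 h at room temperature. CRE-bla HEK293T cells had received compound plus 0.25 uM (final) NKH477 for 3 h at 37 °C.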

[16] = target: Beta-2 adrenergic receptor (Homo sapiens) (UniProt P07550); assay: Adrenergic beta2 receptor (ADRB2) small molecule antagonists, cell-based qHTS assay (AID 1963592); further: series mostly up to about 92 µM; nearly all actives have a fitted effect of over 50% in size
Sequence of Beta-2 adrenergic receptor (Homo sapiens) (P07550 whole entry, looked up): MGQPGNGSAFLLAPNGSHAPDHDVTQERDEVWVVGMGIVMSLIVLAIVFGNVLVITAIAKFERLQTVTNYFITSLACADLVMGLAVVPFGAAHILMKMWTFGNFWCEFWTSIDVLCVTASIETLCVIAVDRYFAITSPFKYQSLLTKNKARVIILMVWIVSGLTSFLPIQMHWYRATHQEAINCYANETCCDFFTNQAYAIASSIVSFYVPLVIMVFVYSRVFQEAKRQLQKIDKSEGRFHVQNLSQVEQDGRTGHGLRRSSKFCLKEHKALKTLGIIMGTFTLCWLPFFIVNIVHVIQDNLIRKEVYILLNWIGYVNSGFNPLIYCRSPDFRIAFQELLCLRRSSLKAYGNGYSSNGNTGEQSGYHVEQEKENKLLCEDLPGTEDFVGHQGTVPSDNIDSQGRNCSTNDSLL
In short: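 Cells (CHO, stable ADRB2 overexpression) incubated 18-20hr at 37C; compounds added from DMSO; agonist mix (1nM isoproterenol, 100uM IBMX, 25uM Ro-20-1724) added; 0.5hr RT; d2-cAMP and anti-cAMP-cryptate added; 1hr RT; 665/615 nm read.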

[17] = target: Beta-2 adrenergic receptor (Homo sapiens) (UniProt P07550); assay: Adrenergic beta2 receptor (ADRB2) small molecule agonists, cell-based qHTS assay (AID 1963593);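 further: CHO cells stably overexpressing human ADRB2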
In short: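 CHO cells stably over-expressing ADRB2 were plated overnight at 37C, then dosed with compounds plus a stimulation mix containing 100uM IBMX and 25uM Ro-20-1724 for 0.5hr at room temperature. cAMP was measured by HTRF competition, 1hr.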

[18] = target: D(2) dopamine receptor (Homo sapiens) (UniProt P14416); assay: Dopamine D2 receptor (DRD2) small molecule agonists, cell-based qHTS assay (AID 1963594); further: nearly all actives have a fitted effect of over 35% in size; further: potency means the concentration at half of the fitted maximal effect
Sequence of D(2) dopamine receptor (Homo sapiens) (P14416 whole entry, looked up): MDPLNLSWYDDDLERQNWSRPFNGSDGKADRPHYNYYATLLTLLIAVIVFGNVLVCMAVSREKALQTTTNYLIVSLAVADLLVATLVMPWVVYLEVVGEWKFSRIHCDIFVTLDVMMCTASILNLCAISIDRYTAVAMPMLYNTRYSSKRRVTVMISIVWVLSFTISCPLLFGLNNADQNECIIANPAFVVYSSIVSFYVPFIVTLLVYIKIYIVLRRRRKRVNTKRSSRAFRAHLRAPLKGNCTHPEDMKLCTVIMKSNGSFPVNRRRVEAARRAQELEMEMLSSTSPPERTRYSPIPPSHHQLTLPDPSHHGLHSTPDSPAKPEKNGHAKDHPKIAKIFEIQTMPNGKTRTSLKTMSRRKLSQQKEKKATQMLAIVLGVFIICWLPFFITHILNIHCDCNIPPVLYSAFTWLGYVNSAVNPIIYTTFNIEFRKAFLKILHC
In short: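 HEK293 cells stably expressing DRD2 were cultured 24 h at 37 C, then given Ro20-1724 (0.1 mM final) and compounds for 10 min at room temperature. NKH477 (200nM) was then added for 30 min. cAMP was read by HTRF.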

[19] = target: D(2) dopamine receptor (Homo sapiens) (UniProt P14416); assay: Dopamine D2 receptor (DRD2) small molecule antagonists, cell-based qHTS assay (AID 1963595; active means well fitted inhibition curve with a large enough effect in the signal ratio in the repeat runs, with a control signal flat; the % refers to the signal ratio)
In short: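 Antagonist mode in DRD2-HEK293 cells: after compound addition with 0.1 mM Ro20-1724, cells received quinpirole (12 nM) and NKH477 (200 nM) for 30 min at room temperature; HTRF cAMP read after 1 h detection.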

[20] = p53 small molecule agonists, cell-based qHTS assay with human liver microsomes (AID 1963577)
In short: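 Cells carrying a p53-responsive bla reporter were rested 5 h (37 C, 5% CO2) before compound transfer. Human liver microsomes plus NADPH, 0.5 mg/mL final apiece, supplied metabolism during the 16 h 37 C exposure.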
On the % scale 0 is the no-effect control and ±100 the full control effect.

CCCN(CCC)CCc1c[nH]c2ccccc12
inactive: Potency [1] | Potency [2] | Potency [3] | Potency [4] | Potency [5] | Potency [6] | Potency [7] | Potency [8] | Potency [9] | Potency [12] | Potency [13] | Potency [14] | Potency [15] | Potency [16] | Potency [17] | Potency [19]
active: Potency [10] 0.0131 µM | Potency [11] 0.0043 µM | Potency [18] 21.4 µM

[Cl-].[Cl-].[Sn+2]
inactive: Potency [1] | Potency [2] | Potency [3] | Potency [4] | Potency [6] | Potency [7] | Potency [8] | Potency [10] | Potency [11] | Potency [12] | Potency [13] | Potency [14] | Potency [15] | Potency [16] | Potency [18] | Potency [19]

C[C@]12Cc3cn[nH]c3C[C@@H]1CC[C@@H]1[C@@H]2CC[C@@]2(C)[C@H]1CC[C@]2(C)O
inactive: Potency [2] | Potency [3] | Potency [4] | Potency [5] | Potency [6] | Potency [8] | Potency [9] | Potency [16] | Potency [18] | Potency [19]
active: Potency [1] 29.8 µM

Oc1ccccc1Br
inactive: Potency [1] | Potency [2] | Potency [3] | Potency [4] | Potency [5] | Potency [6] | Potency [7] | Potency [9] | Potency [10] | Potency [12] | Potency [13] | Potency [16] | Potency [17] | Potency [18] | Potency [19]

COc1ncc(F)c2nc(S(=O)(=O)Nc3c(F)cccc3F)nn12
inactive: Potency [1] | Potency [2] | Potency [3] | Potency [4] | Potency [6] | Potency [7] | Potency [8] | Potency [10] | Potency [11] | Potency [12] | Potency [14] | Potency [15] | Potency [16] | Potency [17] | Potency [18] | Potency [19]

C#CCC1=C(C)C(OC(=O)C2C(C=C(C)C)C2(C)C)CC1=O (configuration not stated)
active: Potency [12] 11.8 µM
inactive: Potency [1] | Potency [2] | Potency [3] | Potency [4] | Potency [6] | Potency [7] | Potency [8] | Potency [10] | Potency [11] | Potency [13] | Potency [16] | Potency [18]

CN(C)[C@@H]1C(=O)C(C(N)=O)=C(O)[C@@]2(O)C(=O)C3=C(O)c4c(O)ccc(Cl)c4[C@@](C)(O)[C@H]3C[C@@H]12
inactive: Potency [1] | Potency [2] | Potency [3] | Potency [4] | Potency [5] | Potency [7] | Potency [17] | Potency [18] | Potency [19]

CC(=O)[O-].CC(=O)[O-].CC(=O)[O-].[Sb+3]
inactive: activity change, negative = cytotoxicity [1] 0.851% [at 3.27 µM] | activity change [2] 0.655% [at 2.04 µM, stronger effect = higher value] | activation [3] 14% [at 2.72 µM] | activation [4] -0.454% [at 2.04 µM] | activity change, negative = cytotoxicity [6] 0.868% [at 2.33 µM] | activity change, negative = cytotoxicity [7] -3.59% [at 2.33 µM] | activity change, negative = cytotoxicity [8] 11.8% [at 2.33 µM] | activity, negative = inhibition [10] 0.713% [at 2.12 µM] | activation [11] -0.125% [at 2.65 µM] | activity, negative = inhibition [12] 9.52% [at 2.17 µM] | activation [14] -0.0591% [at 3.27 µM] | activity change, negative = inhibition [15] -4.85% [at 3.27 µM] | activity change, negative = inhibition [16] -10.7% [at 3.27 µM] | activation [18] 0.942% [at 3.27 µM] | activity change, negative = inhibition [19] -1.4% [at 3.28 µM]

O=C(CBr)OCc1ccccc1
inactive: Potency [1] | Potency [2] | Potency [3] | Potency [4] | Potency [20] | Potency [6] | Potency [8] | Potency [9] | Potency [10] | Potency [11] | Potency [12] | Potency [13] | Potency [14] | Potency [15] | Potency [16] | Potency [18] | Potency [19]

CC(=O)[O-].CC(=O)[O-].CC(=O)[O-].[Cr+3]
inactive: Potency [1] | Potency [2] | Potency [3] | Potency [4] | Potency [6] | Potency [8] | Potency [10] | Potency [11] | Potency [12] | Potency [13] | Potency [16] | Potency [18] | Potency [19]

CCCCn1cc[n+](C)c1 (tested in a mixture with another compound)
inactive: Potency [1] | Potency [2] | Potency [3] | Potency [4] | Potency [6] | Potency [7] | Potency [8] | Potency [11] | Potency [12] | Potency [13] | Potency [14] | Potency [15] | Potency [16] | Potency [19]

CCOCCOC(C)=O
inactive: Potency [1] | Potency [2] | Potency [3] | Potency [4] | Potency [9] | Potency [11] | Potency [13] | Potency [14] | Potency [18]
active: Potency [15] 12.8 µM

NC(=S)C(N)=S
inactive: Potency [1] | Potency [2] | Potency [3] | Potency [5] | Potency [6] | Potency [7] | Potency [8] | Potency [9] | Potency [10] | Potency [11] | Potency [12] | Potency [13] | Potency [14] | Potency [15] | Potency [16] | Potency [18] | Potency [19]

N#Cc1cc(I)c(O)c(I)c1
inactive: Potency [1] | Potency [2] | Potency [3] | Potency [20] | Potency [5] | Potency [10] | Potency [11] | Potency [12] | Potency [13] | Potency [17] | Potency [18] | Potency [19]
